Compound activity deposited in PubChem by National Center for Advancing Translational Sciences (NCATS).
ATXN2 expr inh: reduces ATXN2 reporter expression in HEK-293 cells; HEK-293 ATXN2-luciferase reporter, luminescence, 24 h; Potency, µM (series often up to 57 µM), actives largely listed as inhibitors; 360,000 compounds, 0.72% hits; AID 1745845; also: nearly all actives have a fitted effect of over 55% in size
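qHTS (up to 57 uM final) was run with 24 h compound exposure of reporter cells at 37 °C. Each well was multiplexed: SteadyGlo luminescence measured ATXN2-luciferase expression after a fluorogenic Gly-Phe-AFC viability readout (25 uM final).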
DRD3 antagonist: D3 dopamine receptor (human) antagonism. P35462. D3R cells, DiscoveRx beta-arrestin luminescence, antagonist mode; hits give low values. max response, negative = inhibition, %. 360,000 compounds, 2.5% hits; in the data active = max response below about -50%; inconclusive = no clear call, values can overlap the other calls
Target sequence (P35462 whole entry, looked up): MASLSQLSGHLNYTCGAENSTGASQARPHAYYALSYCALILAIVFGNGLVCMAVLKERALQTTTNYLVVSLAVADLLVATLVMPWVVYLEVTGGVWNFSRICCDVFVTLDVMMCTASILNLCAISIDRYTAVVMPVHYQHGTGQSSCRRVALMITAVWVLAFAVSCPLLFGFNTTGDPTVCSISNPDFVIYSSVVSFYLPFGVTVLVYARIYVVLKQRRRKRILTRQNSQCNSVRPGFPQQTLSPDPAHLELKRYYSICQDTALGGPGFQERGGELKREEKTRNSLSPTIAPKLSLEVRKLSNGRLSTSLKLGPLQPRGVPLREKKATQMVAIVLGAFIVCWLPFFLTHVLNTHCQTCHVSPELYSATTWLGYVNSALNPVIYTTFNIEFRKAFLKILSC
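Cells expressing the human receptor were seeded at 1500 cells/well, incubated overnight at 37 degrees C in 5% CO2, then exposed to library compounds with dopamine controls for 90 minutes at 37 degrees C before luminescent detection.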
IL1B secr inh: blocks inflammasome-driven IL-1 beta release; 360,000 compounds, 4.7% hits; AID 743279; THP-1 LPS/ATP IL-1B secretion, AlphaLISA, 16 h; hits give low values; activity change, % at 57.5 µM; in the data active = activity change below about -50%; inconclusive = mostly about -30% to -49%
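THP-1 cells pretreated 1 hr with compounds (up to 57.5 uM final), then stimulated with LPS (250 ng/mL final) plus ATP (1.25 mM final); secreted IL-1B measured by AlphaLISA after 16 hr, decreased signal indicating inhibition.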
ATXN viability: reduces viability in counter-screen for ATXN expression inhibitors; Potency, µM (highest dose often 56.7 µM), most hits filed as cytotoxic; AID 651635; 400,000 compounds, 0.49% hits; S2 cells (HEK-293 line with an ATXN2-luciferase reporter) viability, CellTiter-Fluor protease fluorescence, 24 h; also: nearly all actives have a fitted effect of over 40% in size
DRD3 agonist: activates the human D3 dopamine receptor; D3R DiscoveRx beta-arrestin cells, luminescence, 90 min; AID 652048; 410,000 compounds, 0.58% hits; P35462; max activation, %; in the data active = max activation above about 30%
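Agonist mode: compounds and dopamine controls were applied to plated cells for 90 min at 37 degrees C after an overnight attachment at 1500 cells/well. Luminescent read-out followed 30 - 60 minutes at room temperature with DiscoveRx detection reagent.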
Integrin act MD: activates integrin-mediated alleviation for muscular dystrophy. alpha7betagal myoblasts, beta-gal FDG fluorescence, 48 h. Potency, µM (highest dose often 38.3 µM), usual class: activators. 350,000 compounds, 0.064% hits; also: nearly all actives have a fitted effect of over 60% in size
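Alpha7betagal+/- myoblasts (passage 13) were plated 16-24 hr, then exposed to compounds (1:260 dilution of DMSO stock) for 48 hours at 37C. After MPER lysis, β-galactosidase reporter activity was read as FDG fluorescence (ex 480/em 540) after 30 minutes.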
Large screens that a line does not name were inactive; ! = not confirmed by another sample. Compounds with a hit are over-represented: about 7% of the library has one in this group of screens. Unless noted, calls follow the shape of the dose curve; as a rule, active = well fitted curve in the direction sought with a large enough effect; inconclusive = small, poorly fitted or top-dose-only effect, or another doubt; inactive = no such curve, though single readings can be large; an effect the other way counts as inactive or inconclusive.

CC1(C)CC(NC(=O)c2ccc(Cl)cc2Cl)CC(C)(C)N1	none
N#Cc1ccc(NC2=NS(=O)(=O)c3ccccc32)cc1	none (no result: DRD3 antagonist, IL1B secr inh, Integrin act MD)
Cc1cccc(Cc2ccc(Cl)nn2)c1	none
COC(=O)CSc1nnc(C)n1-c1cccc(OC)c1	none
CC(=O)C(C(C)=O)c1c(Cl)c(O)c(O)c2c(C(=O)c3ccccc3)coc12	ATXN2 expr inh 25µM, ATXN viability inconclusive
COC(=O)c1nc(NC(=O)c2ccccc2Cl)n[nH]1	DRD3 antagonist -60
CCc1nc2ccccc2c(C(=O)Nc2ccc(F)cc2)c1C	none
Cc1cc(C(=O)Nc2ncn[nH]2)ccc1[N+](=O)[O-]	DRD3 agonist 34.1
Cc1ccc2[nH]c(=O)c(CN(CCCN3CCOCC3)C(=O)Nc3ccc(Cl)cc3)cc2c1	none (no result: ATXN2 expr inh)
C=Cc1ccc2c(c1)OCCOCCOCCOCCOCCO2	none
COc1ccc(/C=N/N2CCN(c3ccccc3)CC2)cc1Br	IL1B secr inh -55
Cc1c(Cl)cccc1NC(=S)NC1CCCC1	none
O=C(N/N=C\c1c(O)ccc2ccccc12)c1ccc(Cn2cccn2)o1	ATXN2 expr inh 3.55µM
CCCCSc1nnc2n(-c3ccc(OC)cc3)c(=O)c3c4c(sc3n12)COC(C(C)C)C4 (centres undefined)	none (no result: DRD3 antagonist, IL1B secr inh, Integrin act MD)
CCCc1[nH]nc2c1C(c1ccncc1)C(C#N)=C(N)O2 (centres undefined)	none
Cc1ccc(-n2c(SCc3ccccc3F)nc3[nH]ncc3c2=O)cc1Cl	ATXN2 expr inh inconclusive, ATXN viability 35µM (no result: DRD3 antagonist, IL1B secr inh, Integrin act MD)
CCOc1ccc2[nH]c3c(NCCCOC)ncnc3c2c1	IL1B secr inh -54.0
CSc1nc(NCC(C)C)c2c3c(sc2n1)CN(C)CC3	DRD3 antagonist -72.1
Cc1ccc(S(=O)(=O)N2CCN(C(=O)c3ccccc3Cc3ccccc3)CC2)c(C)c1	IL1B secr inh -71.6
O=C(NCc1ccc(-c2csnn2)cc1)c1cccs1	DRD3 antagonist -50.7
CCOC(=O)C1=C(Cc2ccc(Cl)cc2)C(=O)c2ccccc2C1=O	ATXN2 expr inh 20µM, DRD3 antagonist -76, IL1B secr inh -89 (no result: ATXN viability)
CCC(=O)Nc1cccc(C(=O)/C=C/c2cc(Br)ccc2OC)c1	ATXN2 expr inh 16µM, IL1B secr inh -105, ATXN viability 18µM
N#Cc1ccc2ccn(CC(=O)NCc3ccco3)c2c1	IL1B secr inh inconclusive
CCOc1ccc(CNC(=O)CN2N=C(c3ccccc3)CCC2=O)cc1OC	DRD3 agonist 50 (no result: ATXN2 expr inh, DRD3 antagonist, IL1B secr inh, ATXN viability, Integrin act MD)
COc1ccc(C(=O)N[C@H](C(=O)Nc2nc3c(s2)CCCC3)C(C)C)cc1	none
Cc1ccc(S(=O)(=O)Cn2nnnc2C(C(C)C)N2CCN(Cc3ccco3)CC2)cc1 (centres undefined)	DRD3 antagonist -58.7, IL1B secr inh inconclusive
COc1ccc(Br)cc1S(=O)(=O)N(CC(=O)N1CCOCC1)c1ccccc1	DRD3 antagonist -120
CCn1cnc2cc(NCc3ccc(C)cc3)ccc21	IL1B secr inh -56.6
O=C(NCCc1ccc(F)cc1)Nc1ccc([N+](=O)[O-])cc1	IL1B secr inh -100
CCOC1=C2[C@@H](CN(S(=O)(=O)c3ccc(C)cc3)[C@H]2c2ccc(CC)cc2)[C@H]2C(=O)N(C)C(=O)[C@H]2C1	none (no result: Integrin act MD)
Cc1ccc(S(=O)(=O)C2(C(=O)Nc3cccnc3)CC2)cc1	DRD3 antagonist -63
Cc1cc(C)cc(OCC2CNC(=O)O2)c1 (centres undefined)	DRD3 agonist 83!
Cc1cccc2cc(C(c3nnnn3Cc3ccc4c(c3)OCO4)N3CCCC3)c(=O)[nH]c12 (centres undefined)	DRD3 antagonist -51.1
CN(Cc1ccc(OCC(O)CN(C)Cc2ccccc2)cc1)Cc1nccn1C (centres undefined)	none
CCCC(=O)Nc1nnc(-c2ccco2)s1	DRD3 antagonist -66
CCOc1ccccc1N1CCN(Cc2cccc(OC)c2OC)CC1	DRD3 antagonist -89
CCc1ccc(/C=C2\SC(=S)N(CCCC(=O)N(CCO)c3ccccc3)C2=O)cc1	IL1B secr inh -70, ATXN viability inconclusive (no result: ATXN2 expr inh)
CN(C)S(=O)(=O)c1ccc(C(=O)NCCN2C(=O)S/C(=C\c3cccnc3)C2=O)cc1	ATXN viability inconclusive
CCCCn1c(N)c(N(CC(C)C)C(=O)C2CCN(S(=O)(=O)c3ccc(OCC)cc3)CC2)c(=O)[nH]c1=O	IL1B secr inh inconclusive
Nc1nc(SCC(=O)Nc2ccccc2)nc2nc3c(cc12)CCCC3	IL1B secr inh -52
Cc1ccn2c(Cc3ccccc3)c(-c3ccccc3)nc2c1	none
COC(=O)c1c(N)sc(C(=O)N2CCOCC2)c1C	none
CC(C)(C)Nc1nc(NN)nc(NC(C)(C)C)n1	DRD3 antagonist -80
N=C1N=C(N)c2cc3ccccc3cc21	ATXN2 expr inh 18µM, ATXN viability 32µM (no result: DRD3 antagonist, IL1B secr inh, Integrin act MD)
CN(CC(=O)NC(=O)NC1CCCCC1)CC(=O)Nc1ccc(Cl)cc1	IL1B secr inh inconclusive
O=C(CNC(=O)C(c1ccccc1)c1ccccc1)N/N=C/c1ccc(O)cc1O	ATXN viability inconclusive, DRD3 agonist 33 (no result: ATXN2 expr inh)
CCOc1ccc(CCN2C(=S)N([C@@H](Cc3ccc(O)cc3)CN3CCC[C@@H]3CN3C(=S)NC[C@@H]3CC(C)C)C[C@@H]2Cc2ccccc2)cc1	ATXN viability inconclusive (no result: Integrin act MD)
CN(C)S(=O)(=O)c1cccc(NC(=O)c2ccc(N3CCCC3=O)cc2)c1	none
Cn1cc(/C=N/n2cnc3sc4c(c3c2=O)CCCC4)c2ccccc21	ATXN viability inconclusive
Cc1ccc(C(=O)Nc2cccc(N(C)S(C)(=O)=O)c2)cc1S(=O)(=O)Nc1ccccc1	IL1B secr inh -68, DRD3 agonist 44
COc1cc(/C=C/C(=O)c2ccc3c(c2)OCCO3)cc(OC)c1OC	ATXN2 expr inh inconclusive, IL1B secr inh -94, ATXN viability inconclusive
CCOC(=O)c1c(C)nn(-c2ccc(NC(=O)c3c(C)noc3C)cc2)c1C	ATXN2 expr inh inconclusive
Oc1ccc(Nc2nc(-c3ccc(Cl)cc3)nc3ccccc23)cc1	none (no result: ATXN2 expr inh, DRD3 antagonist, IL1B secr inh, ATXN viability, Integrin act MD)
COc1ccc(C2CC(c3ccc(Br)cc3)=NN2C(=O)CN2CCCC2)cc1 (centres undefined)	ATXN2 expr inh inconclusive, IL1B secr inh -62.3, ATXN viability inconclusive
COc1ccccc1NC(=O)C1CCCN(S(=O)(=O)c2ccc3[nH]c(=O)ccc3c2)C1 (centres undefined)	none
